Source: PubChem BioAssay AID1619 (SRMLSC, 2009)
In all, about 220,000 compounds went through this assay and about 830 (0.38%) were called active.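 The calls were made as follows: active = compound inhibiting the enzyme by more than half at any dose during confirmatory dose-response retesting; inconclusive = strong single-dose inhibitors picked by rank but not retested; inactive = the rest.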 The list is a sample of the results. Entries with a potency or affinity are not part of this list.

Each compound was assayed against Leucine aminopeptidase (Plasmodium falciparum (isolate 3D7)) (UniProt Q8IL11) (assay: P. falciparum M17LAP inhibitors, primary screen, biochemical, fluorogenic H-Leu-NHMec substrate, 1536-well (AID 1619;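 also: plate controls were full reaction with DMSO carrier for no effect and no enzyme background for full effect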)). Settings: recombinant M17LAP, H-Leu-NHMec fluorogenic kinetic assay; at 30 µM; active compounds read high.
Sequence of Leucine aminopeptidase (Plasmodium falciparum (isolate 3D7)) (Q8IL11 whole entry, looked up): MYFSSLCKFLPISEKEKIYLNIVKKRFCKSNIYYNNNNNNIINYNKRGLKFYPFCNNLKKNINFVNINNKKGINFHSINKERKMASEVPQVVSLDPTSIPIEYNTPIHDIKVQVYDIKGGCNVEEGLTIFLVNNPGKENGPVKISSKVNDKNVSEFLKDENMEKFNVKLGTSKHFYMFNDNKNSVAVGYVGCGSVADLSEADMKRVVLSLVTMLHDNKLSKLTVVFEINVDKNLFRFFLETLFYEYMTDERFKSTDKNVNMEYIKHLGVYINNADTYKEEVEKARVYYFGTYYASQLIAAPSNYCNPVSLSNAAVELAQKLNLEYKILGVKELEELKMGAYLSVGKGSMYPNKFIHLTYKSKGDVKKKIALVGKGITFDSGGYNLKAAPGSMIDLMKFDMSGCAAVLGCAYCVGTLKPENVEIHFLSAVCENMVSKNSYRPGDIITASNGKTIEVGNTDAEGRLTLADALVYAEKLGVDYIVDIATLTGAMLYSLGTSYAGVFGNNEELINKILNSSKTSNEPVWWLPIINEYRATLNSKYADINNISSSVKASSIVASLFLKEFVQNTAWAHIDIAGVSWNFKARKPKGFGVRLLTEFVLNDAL

inhibition, inactive:
C=CC(C)(C)c1cc2cc3ccoc3cc2oc1=O 3.93%, Cc1nc(C)c(-c2ccn(S(=O)(=O)c3ccc(Cl)cc3)n2)o1 -15.8%, COC(=O)c1ccc(COc2ccc(C)cc2[N+](=O)[O-])o1 5.81%, Cc1ccc(OCc2ccc(C(=O)NN)o2)c([N+](=O)[O-])c1 -2.38%, CCN1CCN(CCn2c(=S)[nH]c3cc4c(cc3c2=O)OCO4)CC1 10.8%, COc1ccc(C2CCN(CC(=O)N(C)C)CC2O)cc1 (centres undefined) -0.46%, Cc1ccccc1NC(=O)COC(=O)c1c[nH]c(=O)[nH]c1=O -3.99%, CN(c1ccccc1C(=O)N1CCN(c2cccc(Cl)c2)CC1)S(C)(=O)=O -10.5%, O=C1CC(=O)C(n2cncn2)C(c2cccc(Cl)c2)C1 (centres undefined) -45.4%, O=C1CC(=O)C(n2cncn2)C(c2ccc(Cl)cc2)C1 (centres undefined) 41.7%, CCOc1cc(/C=C2\SC(=Nc3ccc(F)cc3)N(c3ccc(F)cc3)C2=O)ccc1OCC(=O)O 42.8%, COc1cccc(/C=C2/SC(=O)N(C)C2=O)c1OCc1ccc(C(=O)O)cc1 25.1%, CCOc1ccc(C(=O)NCC(=O)N2CCc3ccccc3C2)cc1OCC -4.26%, COC(=O)COc1ccc(/C=C2/SC(=O)N(CC(=O)N3CCCC3)C2=O)cc1Br 14.7%, COC(=O)COc1cc(Br)c(/C=C2/SC(=O)N(CC(=O)N3CCCC3)C2=O)cc1OC 26.7%, COc1cc(/C=C2\SC(=Nc3ccc(F)cc3)N(c3ccc(F)cc3)C2=O)ccc1OCC(=O)O 38.3%, CCOc1c(Br)cc(/C=C2/SC(=O)N(CC(=O)N3CCCC3)C2=O)cc1OC -3.92%, NC(=O)COc1ccccc1/C=C1/SC(=O)N(CC(=O)N2CCc3ccccc3C2)C1=O -2.36%, COC(=O)c1cccc(NC(=O)Cc2nc(-c3ccccc3)sc2-c2ccc(C)cc2)c1 1.12%, COc1ccc(CN2CCN(C)CC2)cc1OCc1ccccc1 -2.4%, Cc1ccc(C(=O)N2CCSC2=S)cc1 8.96%, CCc1nc(Sc2nc(C)cc(C)n2)c2oc3ccccc3c2n1 -4.31%, CCOC(=O)c1ccc(S(=O)(=O)NNC(=O)COc2ccccc2C)cc1 -5.37%, O=C(CSc1nnc(CN2CCCCCC2=O)n1-c1ccccn1)NCC(F)(F)F -5.65%, C/C(=C\c1ccccc1)CN1CCC(C(=O)N2CCC(C)CC2)CC1 1.41%, COCCSc1nnc(NC(=O)c2ccc([N+](=O)[O-])cc2)s1 -6.15%, COCc1nnc(NC(=O)c2cc(C(=O)OC)cc([N+](=O)[O-])c2)s1 6.44%, CCc1nn(-c2ccccc2)c(N)c1-c1ccc(OC)c(OC)c1 1.87%, CSc1ccc(/C=C/c2ccc3cccc(O)c3n2)cc1 14.9%, COc1cc(/C=C/c2ccc3cccc([N+](=O)[O-])c3n2)ccc1OCC(=O)O 20.7%, O=[N+]([O-])c1ccc(/C=C/c2ccc3cccc([N+](=O)[O-])c3n2)cc1 -6.24%, COC(=O)c1ccc(/C=C/c2ccc3cccc(OC)c3n2)cc1 0.52%, CCCn1nnc(NC(=O)c2ccco2)n1 -183%, CCC(C)n1c(SCC(=O)NC(=O)Nc2ccc3c(c2)OCCO3)nc2ccccc2c1=O (centres undefined) -1.6%, CCOC(=O)c1cn2nc(Oc3ccc(OC)cc3)ccc2n1 9.2%, CCCCCOC(=O)NC1CCS(=O)(=O)C1 (centres undefined) -3.96%, CCOC(=O)C1(CCSC)NC(c2ccco2)C2C(=O)N(CC)C(=O)C21 (centres undefined) 5.79%, CC(C)C(=O)NCCc1c[nH]c2ccccc12 3.48%, CCC(=O)NCCc1c[nH]c2ccccc12 -4.01%, CSc1n[nH]c(=O)n1-c1ccc(Cl)cc1 -4.84%, Cc1sc(NC(=O)c2ccc(Cl)s2)c(C(N)=O)c1C -3.24%, O=[N+]([O-])c1ccc(Sc2ccccn2)nc1 6.7%, O=[N+]([O-])c1ccc(Sc2ccccc2)nc1 -3.15%, Cc1ccc2oc(=O)c3cnn(CC(=O)NCCc4ccsc4)c3c2c1 11.8%, CCOC(=O)Cn1nnnc1CN(Cc1ccc(OC)cc1)Cc1cc2cc(CC)ccc2[nH]c1=O 7.13%, CCc1cccc2c(=O)c(C(=O)N3CCCCCC3)c[nH]c12 3.21%, CCN1CCc2c(OCC(=O)N3CCCc4ccccc43)cccc2C1=O 0.37%, CC(C)=C1C2CCC1C(C(=O)Nc1sc(C)c(-c3ccc(C(C)C)cc3)c1C(N)=O)C2C(=O)O (centres undefined) -4%, Cc1sc(NC(=O)C2CCCCC2C(=O)O)c(C(N)=O)c1C (centres undefined) 45%, CCc1ccc(-c2c(C)sc(NC(C)=O)c2C(N)=O)cc1 41.9%, Cc1sc(NC(=O)/C=C/C(=O)O)c(C(N)=O)c1-c1ccc(C(C)(C)C)cc1 21.9%, COC(=O)c1c(NC(=O)/C=C/C(=O)O)sc(C)c1-c1ccc(C(C)C)cc1 15.5%, Cc1sc(NC(=O)C2C3CCC(C3)C2C(=O)O)c(C(N)=O)c1-c1ccc(C(C)(C)C)cc1 (centres undefined) 39.7%, Cc1sc(NC(=O)CCC(=O)O)c(C(N)=O)c1-c1ccccc1 18%, CCc1c(C)sc(NC(=O)C2CCCCC2C(=O)O)c1C(N)=O (centres undefined) 50.6%, COc1ccccc1-c1n[nH]c(=S)n1N -6.79%, COC(=O)/C(=C/c1ccccc1)NC(=O)c1ccco1 0.48%, COC(=O)c1ccc(CN2CCN(Cc3ccc(F)cc3)C(CCO)C2)cc1 (centres undefined) -9.03%, Cc1ccc(NC(=O)C(CC(C)C)NC(=O)C2CCC(C)CC2)nc1 (centres undefined) -1.65%, CC(C)NC(=O)COC(=O)c1ccc(Cl)c(S(=O)(=O)N2CCCC2)c1 4.58%, Cc1ccc2cc(CCNC(=O)c3ccco3)c(=O)[nH]c2c1C -13.9%, O=C(CCC(=O)NNC(=O)COc1ccccc1)NCc1ccccc1 -10.8%, CC(=O)C1=C(O)C(=O)N(CCCO)C1c1ccccc1 (centres undefined) 27.1%, O=C(c1ccc(S(=O)(=O)N2CCCCC2)cc1)N(c1ccccn1)C1CCCCC1 0.89%, O=[N+]([O-])c1ccc(N2CCCC2)cc1NC(c1ccccc1)c1ccccc1 8.49%, CCOc1ccc(NC(=O)C(=O)N/N=C\c2ccc(CNS(=O)(=O)c3ccccc3)o2)cc1 0.49%, O=C1CCCC(O)=C1N=Nc1cccc(C(=O)O)c1 46.3%, O=Cc1cc(N=Nc2ccccc2Cl)ccc1O 40.2%, O=C(NC1CCCCC1)c1sc(=S)n2c1[nH]c(=O)c1ccccc12 24.2%, Cc1ccc(CNC(=O)c2ccc3c(=O)[nH]c4c(C(=O)NCC5CCCO5)sc(=S)n4c3c2)cc1 (centres undefined) 1.99%, O=C(NCc1ccccc1)c1sc(=S)n2c1[nH]c(=O)c1ccccc12 27.9%, CCCCCNC(=O)c1ccc2c(=O)[nH]c3c(C(=O)NCC4CCCO4)sc(=S)n3c2c1 (centres undefined) 53.8%, Cc1ccc(Nc2nc(N)nc(CSc3nnc(-c4ccncc4)o3)n2)cc1 -3.96%, O=c1cc(C(Cl)(Cl)Cl)oc2c1ccc1ccccc12 -3.47%, CC(=O)C1=C(O)C(=O)N(c2ccc(S(N)(=O)=O)cc2)C1c1ccc([N+](=O)[O-])cc1 (centres undefined) 23%, Cc1ccc(N2CC(=O)Nc3c(oc4nc(-c5ccccc5)cc(C)c34)C2=O)cc1 -16.6%, COC(=O)CSc1[nH]c(=O)cc(C)c1C#N 0.03%, Cc1cc(=O)[nH]c(SCC(=O)c2ccccc2)c1C#N 16.9%, CCOC(=O)CSc1[nH]c(=O)cc(C)c1C#N 17%, Cc1cc(=O)[nH]c(SCC(=O)O)c1C#N 2.48%, CCOC(=O)NC(=O)C(=CNc1ccccc1OC)C(=O)NC(=O)OCC 22.1%, O=[N+]([O-])c1ccc([C@H](O)[C@H](CO)N=Cc2ccccc2O)cc1 3.71%, CCNC(=O)CC1C(=O)N(c2ccccc2)C(=O)N1Cc1ccc(OC)cc1 (centres undefined) -7.36%, Cc1c(-c2nnc(-c3ccc(C(F)(F)F)cc3)o2)cnn1-c1ccccc1 -4.2%, CC(=C\c1ccccc1)/C=C1/SC(=O)N(CCCC(=O)Nc2ccc(C(=O)O)cc2)C1=O 52.8%, CC(/C=C1\SC(=S)N(CC(=O)O)C1=O)=C\c1ccccc1 19.7%, CCCC1CCc2c(sc(NC(=O)OCC)c2C#N)C1 (centres undefined) -10%, CC(=O)Nc1sc2c(c1C#N)CCC(C)C2 (centres undefined) -3.55%, CN1CCN(CC(=O)Nc2sc3c(c2C#N)CCC(C(C)(C)C)C3)CC1 (centres undefined) -2.54%, Cc1cc(C(=O)Nc2sc3c(c2C#N)CCC(C(C)(C)C)C3)no1 (centres undefined) -3.46%, CCCn1ncc(CN2CCN(Cc3ccsc3)C(CCO)C2)c1C (centres undefined) -4.96%, Cc1ccc(Nc2ccc(-n3ccnc3)nn2)cc1C 1.15%, CCCCNC(=O)N1CCN(C(=O)C2CCCO2)CC1 (centres undefined) -0.24%, C=C(C)COc1ccc2oc(C)c(C(=O)OCCOC)c2c1 -2.33%
